High-throughput results deposited in PubChem by National Center for Advancing Translational Sciences (NCATS).
Rows were chosen to be rich in hits. Some 14% of all compounds tested hit in one or more screens of this group.
Pf growth 96h: P. falciparum growth inhibition at 96 hours. 6.9% of 320,000 active. P. falciparum luciferase reporter growth, 96 h. AID 504834. Potency, µM (doses to about 28.7 µM), actives largely listed as inhibitors
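Delayed-death screen, second-generation endpoint: infected erythrocytes, 2% hematocrit, 0.05% parasitemia final; 96 hours at 37 C, 5% CO2; luciferase detection reagent; luminescence decrease equals reduced growth.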
Pf growth 48h: inhibits P. falciparum growth in the first generation, 48 h. P. falciparum luciferase growth in erythrocytes, 48 h. Potency, µM (highest dose often 28.7 µM), actives largely listed as inhibitors. 5.9% of 310,000 active. AID 504832
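Read-out is firefly luciferase luminescence from an integrated reporter in P. falciparum, so falling signal marks reduced parasite growth. Infected erythrocytes were at 2% hematocrit and 0.1% parasitemia (final) in Albumax-supplemented RPMI 1640.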
Giardia FBPA inh: Giardia lamblia aldolase inhibition. purified Giardia FBPA. Potency, µM (highest dose often 59.6 µM), actives largely listed as inhibitors. 0.71% of 290,000 active. AID 2451; note: nearly all actives have a fitted effect of over 55% in size
Target sequence (A8B2U2 whole entry, looked up): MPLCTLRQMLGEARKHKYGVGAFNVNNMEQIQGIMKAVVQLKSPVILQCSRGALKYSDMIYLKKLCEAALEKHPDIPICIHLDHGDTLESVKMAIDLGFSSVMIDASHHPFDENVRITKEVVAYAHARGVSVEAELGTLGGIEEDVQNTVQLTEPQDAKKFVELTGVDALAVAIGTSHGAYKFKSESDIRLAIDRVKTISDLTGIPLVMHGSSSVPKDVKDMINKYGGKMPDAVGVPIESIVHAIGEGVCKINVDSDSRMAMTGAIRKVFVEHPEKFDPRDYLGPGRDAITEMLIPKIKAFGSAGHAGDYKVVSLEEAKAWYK
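40 nM FBPA preincubated 10 min at RT with compound (up to 57.5 uM final), then substrate plus GAPDH/TPI/NAD/arsenate coupling and diaphorase/resazurin added. Fluorescence read after 20 min at RT, 525/598 nm.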
HCMV antiviral: inhibitors of human cytomegalovirus; HFF cells, HCMV-luciferase reporter, 72 h; hits give low values; activity change, negative = inhibition, % at 57.5 µM; 4.5% of 410,000 active; AID 1259415; in the data active = activity change below about -60%; inconclusive = no clear call, values can overlap the other calls; inactive = above about -39%
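Compounds were evaluated in HFFs infected with an HCMV luciferase reporter virus (MOI 1 PFU/cell). Luciferase in lysates collected 72 h post infection served as the replication measure.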
Sm TGR block: inhibitors of Schistosoma mansoni thioredoxin glutathione reductase; Q962Y6; Potency, µM (top dose mostly 114 µM), usual class: inhibitors; purified TGR, DTNB reduction, TNB absorbance 405 nm; 3% of 360,000 active; AID 485364; note: nearly all actives have a fitted effect of over 60% in size
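TGR 20 nM + NADPH 100 uM (dispensed conc.), cpd preinc 15 min RT; start with NADPH (500 uM addition) then DTNB (15 mM addition). Kinetic TNB absorbance, 405 nm filter. Four-parameter Hill fit across titration.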
Each line names hits and unclear results; the compound was inactive in the other large screens. Unless noted, calls come from the whole dose curve; as a rule, active = well fitted curve in the direction sought with a large enough effect; inconclusive = small, poorly fitted or top-dose-only effect, or another doubt; inactive = no such curve, though single readings can be large; an effect the other way counts as inactive or inconclusive.

O=C1CC(=O)Nc2cc(S(=O)(=O)Nc3cccc(C(F)(F)F)c3)ccc2N1	HCMV antiviral inconclusive (no result: Giardia FBPA inh)
O=C(Nc1ccc2c(c1)OCCO2)C1CCCN(S(=O)(=O)c2cccc3nsnc23)C1 (centres undefined)	HCMV antiviral -77.5 (no result: Pf growth 48h)
COc1ccc(/C=C2\Sc3ccc(C(=O)NC4CC4)cc3N(C)C2=O)cc1OC	Pf growth 48h inconclusive
CCn1ccnc1CN(C)Cc1cn(C)nc1-c1ccccc1F	Pf growth 96h 9.3µM, HCMV antiviral inconclusive
COc1ccc(S(=O)(=O)Nc2cccc(S(=O)(=O)N3CCCCCC3)c2)cc1	Pf growth 96h inconclusive
CCOc1ccccc1NC(=O)Cc1noc2ccc(C)cc12	none (no result: Pf growth 96h, Pf growth 48h, Giardia FBPA inh)
CC(=O)Nc1nonc1-c1nc2ccccc2n1Cc1ccccc1	Pf growth 48h 12µM (no result: Pf growth 96h)
O=C(c1cc(S(=O)(=O)NCc2ccco2)ccc1Br)N1CCOCC1	Pf growth 96h inconclusive (no result: Giardia FBPA inh)
CCOC(=O)c1cc2c(=O)n3ccccc3nc2n(Cc2ccco2)c1=NC(=O)c1cccnc1	Pf growth 96h inconclusive, Pf growth 48h inconclusive, Sm TGR block 22µM
c1ccc(Cn2nnc3c(NCC4CCCO4)nc(C4CC4)nc32)cc1 (centres undefined)	Pf growth 96h inconclusive, Pf growth 48h inconclusive
C=CCn1c(O)c(N=O)c2ccccc21	Pf growth 96h inconclusive
Clc1c2c(nc3ccccc13)CCC2	none
CCN1C(=O)/C(=C\c2ccc3c(c2)OCO3)C(C(=O)OC)=C1C	Pf growth 96h 1.9µM
COc1ccc(C)cc1-n1c(SCC(=O)NCC2CCCO2)nc2c([nH]c3ccccc32)c1=O (centres undefined)	Pf growth 96h inconclusive, Pf growth 48h 9.3µM (no result: Giardia FBPA inh)
COc1ccccc1N(CC(O)COc1c(C)cc(C)cc1C)S(=O)(=O)c1ccccc1 (centres undefined)	Pf growth 96h 13µM, Pf growth 48h 12µM
CN(C)S(=O)(=O)c1cccc(NC(=O)COC(=O)/C=C/c2ccc(Br)o2)c1	Sm TGR block 7.08µM
COc1ccc(C)cc1NS(=O)(=O)c1ccc2c(c1)CCN2C(C)=O	HCMV antiviral inconclusive
COc1cccc(CCc2nnc(CCC(=O)N3CCCC3c3nccs3)o2)c1 (centres undefined)	Pf growth 96h 5.86µM
COc1ccc(NC(=O)c2cc(S(=O)(=O)N3CCCC3)ccc2OC)cc1	HCMV antiviral inconclusive
O=C(Nc1ccc(NC(=S)NC(=O)c2ccco2)cc1)c1ccc(Br)cc1	HCMV antiviral -78 (no result: Pf growth 96h, Pf growth 48h, Giardia FBPA inh, Sm TGR block)
O=C(N/N=C/c1cc2ccccc2nc1Cl)[C@H]1C[C@@H]1c1ccccc1	Pf growth 96h 1.7µM, Pf growth 48h 2.6µM
O=C(/C=C/c1ccco1)NC(=S)Nc1ccccc1	Giardia FBPA inh inconclusive, Sm TGR block inconclusive
CCCCN(C)CC(O)Cn1cc(/C=C/C(=O)c2ccc(C)cc2)c2ccccc21 (centres undefined)	Pf growth 48h 9.28µM, HCMV antiviral -97.7
COc1ccc(-c2cc(C(=O)N3CCCCCC3)c3ccccc3n2)cc1OC	none (no result: Pf growth 96h, Pf growth 48h, Giardia FBPA inh, Sm TGR block)
COc1cc2c(=O)c(C(=O)c3ccc(C)c(C)c3)cn(Cc3ccccc3F)c2cc1OC	HCMV antiviral -72 (no result: Pf growth 96h, Pf growth 48h, Giardia FBPA inh)
COc1ccc2oc(=O)c(C(=O)N3CCN(C(=O)c4ccccc4)CC3)cc2c1	Pf growth 96h inconclusive, HCMV antiviral -94.6
O=C(CCc1ccccc1)NC(=S)Nc1cc(C(F)(F)F)ccc1N1CCOCC1	Pf growth 96h 8.3µM, Pf growth 48h inconclusive
CCCN(CCC)CC(O)Cn1cc(/C=C/C(=O)c2ccc(C)cc2)c2ccccc21 (centres undefined)	HCMV antiviral -106.9 (no result: Pf growth 96h, Pf growth 48h, Giardia FBPA inh)
CC(C)CCOc1ccc(C(=O)CCNC(C)C(=O)O)cc1 (centres undefined)	Sm TGR block 1µM (no result: HCMV antiviral)
Nc1cc2c3ccccc3ccc2c2ccccc12	none (no result: Pf growth 96h, Pf growth 48h, Giardia FBPA inh, Sm TGR block)
O=[N+]([O-])c1cc(S(=O)(=O)C(F)(F)F)ccc1Sc1nc2ccccc2[nH]1	Pf growth 48h 15µM, HCMV antiviral -103, Sm TGR block 28µM (no result: Pf growth 96h)
O=S(=O)(Nc1ncccn1)c1ccc(NC(=S)N2CCN(Cc3ccc(F)cc3Cl)CC2)cc1	Pf growth 96h inconclusive
COCC(=O)N1CCc2nc(COc3ccccc3)c3c(c2C1)CO[C@@H](C)C3	none (no result: Pf growth 96h, Pf growth 48h, HCMV antiviral, Sm TGR block)
CC(C)(C)[C@@H]1C=C(C(=O)N2CCN(Cc3ccccc3)CC2)O[C@H](OCCCCO)C1	Pf growth 96h inconclusive, Sm TGR block inconclusive
NS(=O)(=O)c1ccc(NC(=O)COC(=O)CCc2ccc(S(=O)(=O)N3CCOCC3)cc2)cc1	none
CN(C)CCNC(=O)Cn1nc(N2CCN(c3ccccc3)CC2)ccc1=O	none (no result: Pf growth 96h, Pf growth 48h, Giardia FBPA inh)
O=C(NCCCN1CCOCC1)c1sc2cc([N+](=O)[O-])ccc2c1Cl	Giardia FBPA inh 2.5µM
COc1ccc(CCNC(=O)CN(c2ccccc2)S(=O)(=O)N(C)C)cc1OC	none (no result: Pf growth 96h, Pf growth 48h, Giardia FBPA inh)
CCC(C)NS(=O)(=O)c1cc2c3c(c1)CCN3C(=O)CC2 (centres undefined)	none
CCOCCCNC(=O)c1cc(=O)[nH]c2ccc(S(=O)(=O)N3CCCC3)cc12	none (no result: Pf growth 96h, Pf growth 48h, Giardia FBPA inh)
O=c1c2ccccc2sn1-c1cc(S(=O)(=O)N2CCOCC2)ccc1N1CCOCC1	Pf growth 48h 3.7µM, Giardia FBPA inh inconclusive, HCMV antiviral inconclusive, Sm TGR block 25µM
O=S(=O)(c1ccc(Cl)c(NC(=S)N/N=C/c2ccc(O)cc2)c1)N1CCOCC1	Pf growth 96h 3.3µM, HCMV antiviral -83
Cc1ccc(CCNC(=O)CS(=O)Cc2nc(-c3ccccc3C)oc2C)cc1 (centres undefined)	none (no result: Pf growth 96h, Pf growth 48h, Giardia FBPA inh)
O=C(CSc1nnc(-c2cccnc2)n1-c1ccccc1)Nc1ccccn1	Pf growth 96h 10µM
O=C(Nc1cccc(S(=O)(=O)N2CCCCCC2)c1)C1CCC1	Pf growth 96h 13µM, Pf growth 48h inconclusive (no result: Giardia FBPA inh)
Cc1cccc(CC(Cc2nc3ccccc3[nH]2)c2nc3ccccc3[nH]2)c1 (centres undefined)	Pf growth 48h inconclusive, HCMV antiviral -83
C/C=C(/C)C(=O)O[C@@H]1[C@H](OC(C)=O)c2c(ccc3ccc(=O)oc23)OC1(C)C	Pf growth 96h inconclusive, Pf growth 48h inconclusive
CC[C@H](C)[C@@H]1NC(=O)[C@@H](CC(C)C)NC(=O)[C@H](C(C)C)NC(=O)[C@H]2CSSC[C@H](NC1=O)C(=O)N2	HCMV antiviral -106 (no result: Pf growth 96h, Pf growth 48h, Giardia FBPA inh, Sm TGR block)
COC(=O)C1(C(F)(F)F)N=C(C(F)(F)F)Nc2ccc(Cl)cc21 (centres undefined)	HCMV antiviral -102
O=C(Nc1cccc(-c2cccc(F)c2)c1)C1CCN(C2CCOCC2)CC1	Pf growth 96h 7.38µM, Pf growth 48h inconclusive
Cc1onc(-c2ccccc2Cl)c1-c1nc(-c2ccncc2)no1	Pf growth 96h 11.7µM, HCMV antiviral inconclusive (no result: Pf growth 48h)
O=c1c2ccccc2oc2cc(C#Cc3ccccn3)ccc12	none (no result: Pf growth 96h, Pf growth 48h, Giardia FBPA inh, Sm TGR block)
Cc1ccc(C2c3c(-c4ccccc4O)n[nH]c3C(=O)N2Cc2ccncc2)cc1 (centres undefined)	Pf growth 96h inconclusive, Pf growth 48h inconclusive
